Paper PMC4336329 (PLoS ONE, 2015)
Hit rate of the full screen: of about 310,000 compounds, about 14,000 (4.5%) showed an effect of 50% or more. Effects have a minus sign here. The entries come from a sample that favours strong results as a whole.

The compounds below were run against human ether-à-go-go-related gene (hERG) potassium channel (human, UniProt Q12809) (assay: primary screen, population patch clamp on CHO cells stably expressing hERG; higher = less effect of the substance).
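Further: peak tail current of the secondary pulse compared with the same well before compound.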

human ether-à-go-go-related gene (hERG) potassium channel, sequence (Q12809 whole entry, looked up): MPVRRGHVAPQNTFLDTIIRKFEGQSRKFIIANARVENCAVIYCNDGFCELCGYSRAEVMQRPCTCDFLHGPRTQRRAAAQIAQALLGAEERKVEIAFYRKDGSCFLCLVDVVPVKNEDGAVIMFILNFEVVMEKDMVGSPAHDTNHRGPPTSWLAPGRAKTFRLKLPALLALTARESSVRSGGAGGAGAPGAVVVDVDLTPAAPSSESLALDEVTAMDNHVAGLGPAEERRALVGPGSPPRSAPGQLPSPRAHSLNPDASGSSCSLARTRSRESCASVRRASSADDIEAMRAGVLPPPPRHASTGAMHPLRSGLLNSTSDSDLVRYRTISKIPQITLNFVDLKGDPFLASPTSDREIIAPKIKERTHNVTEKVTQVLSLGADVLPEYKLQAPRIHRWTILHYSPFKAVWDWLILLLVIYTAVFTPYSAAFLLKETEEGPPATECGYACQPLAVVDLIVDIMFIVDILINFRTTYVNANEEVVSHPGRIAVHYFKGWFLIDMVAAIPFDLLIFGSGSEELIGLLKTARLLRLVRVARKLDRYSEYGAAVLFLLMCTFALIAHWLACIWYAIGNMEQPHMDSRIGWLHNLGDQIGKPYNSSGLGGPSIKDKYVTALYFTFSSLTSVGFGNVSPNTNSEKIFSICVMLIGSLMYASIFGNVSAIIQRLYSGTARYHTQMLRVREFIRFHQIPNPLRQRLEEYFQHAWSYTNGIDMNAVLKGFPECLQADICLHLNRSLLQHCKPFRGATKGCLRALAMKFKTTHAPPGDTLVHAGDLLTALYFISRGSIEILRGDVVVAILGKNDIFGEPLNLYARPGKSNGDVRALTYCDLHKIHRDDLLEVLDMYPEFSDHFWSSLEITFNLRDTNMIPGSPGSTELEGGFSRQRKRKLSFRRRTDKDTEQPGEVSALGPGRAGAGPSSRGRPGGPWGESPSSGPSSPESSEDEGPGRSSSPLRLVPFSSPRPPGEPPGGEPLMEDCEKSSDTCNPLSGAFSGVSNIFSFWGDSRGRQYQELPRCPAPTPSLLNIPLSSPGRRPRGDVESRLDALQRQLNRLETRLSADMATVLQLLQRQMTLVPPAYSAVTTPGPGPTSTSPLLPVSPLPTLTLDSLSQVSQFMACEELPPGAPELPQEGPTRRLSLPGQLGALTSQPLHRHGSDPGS

SMILES | hERG current change (%, negative = inhibition) at 10uM [%]
CN1C(=O)/C(=C/c2ccccc2OCc2cccc(F)c2)N(C)C1=S | 6.02
Cc1c(C(=O)N2CCN(c3cccc(Cl)c3)CC2)cccc1[N+](=O)[O-] | -42.5
COc1ccccc1C(=O)Nc1ccnn1C1CCN(Cc2ncc[nH]2)CC1 | -16.3
Cc1ccc(C(=O)Oc2ccc(C(=S)N3CCOCC3)cc2)cc1 | -7.84
CC(C)(C)c1nc(N)nc(=O)[nH]1 | -1.18
COC(=O)C1CCN(Cc2ccc(OCCCN3CCN(c4ccc([N+](=O)[O-])cc4)CC3)cc2)CC1 | -73.7
O=C(COC(=O)c1ccc(F)c(S(=O)(=O)N2CCOCC2)c1)NC1CC1 | -17.4
Clc1ccc(-[n+]2c(-c3cccc(Br)c3)[nH]c3nc4ccccc4nc32)cc1 | 13.5
CSc1ccc(CN2CCCCCC2)cc1 | -35
COc1ccccc1-n1nnnc1SCc1cc2c(cc1Br)OCO2 | -9.95
CCOc1ccc(C2c3[nH]c4ccccc4c3CCN2Cc2cccn2-c2ncccn2)cc1 (centres unmarked) | -53.3
c1ccc(CCNc2ncnc3c2cnn3-c2ccccc2)cc1 | -40.5
CCOC(=O)c1sc(N)c(C#N)c1CSc1nnc(C2CCCCC2)n1N | -1.65
O=C(NCCCN1CCOCC1)/C(=C/c1cccs1)NC(=O)c1ccccc1 | -21.8
O=C(Nc1ccccc1)C1(c2ccccc2)CC1(Cl)Cl (centres unmarked) | -18.1
CCn1cc(C(=O)NCc2ccco2)c(=O)c2cc(S(=O)(=O)N3CCCCCC3)ccc21 | -53.3
CC(C)(C)c1ccc(C(=O)N2CCN(c3ccc(N4CCOCC4)nn3)CC2)cc1 | -49.3
CC(=O)N1CCN(C(=O)c2ccc(OC3CCN(CCc4ccccc4)CC3)cc2)CC1 | 15.6
Cc1ccc(C(O)CN2C3=NCCN3c3ccccc32)cc1.Cl (centres unmarked) | -61.1
COc1ccc(C(=O)N2CCN(c3ccc(NC(=O)Cc4ccccc4)cc3)CC2)cc1 | -31.8

SMILES | hERG current change (%, negative = inhibition) at 10uM [%]
CCn1c(=O)c(C(=O)CN2CC(C)OC(C)C2)c(N)n(Cc2ccccc2)c1=O (centres unmarked) | -32.6
COC(=O)[C@@H]1C[C@@]2(O)[C@H](O)[C@H](O)[C@H](O)C[C@H]2N1Cc1ccc(C(F)(F)F)cc1 | 13.2
COc1ccc(CCNC(=O)c2cc3sccc3n2C)cc1OC | -6.67
C[C@@H]1C(=O)O[C@H]2[C@H]1CC[C@@]1(C)C(=O)C=C[C@@](C)(O)[C@H]21 | 15.6
Cc1ccc(S(=O)(=O)NCCC(=O)NCc2ccccn2)cc1 | 11.1
Cc1c(C)c2ccc(OCC(=O)NCCCn3ccnc3)c(C)c2oc1=O | -32.7
OCCC1CN(Cc2cc3c(cc2Cl)OCO3)CCN1Cc1ccccc1 (centres unmarked) | -45.3
Cc1cc(Br)ccc1NC(=O)CN(C)C(=O)CCSc1ccc(F)cc1 | 0.468
Cc1nc2c(-c3ccc(F)cc3)c(C)nn2c(C)c1CCC(=O)NC(C)CCc1ccco1 (centres unmarked) | -68.8
CCN(CC)C(=O)c1ccc(NC(=O)c2ccc(N3CCCC3=O)cc2)cc1 | 5.47
Cc1ccc(C(NC(=O)c2ccccc2S(C)(=O)=O)c2ccccc2)cc1 (centres unmarked) | -30.3
Cl.OC(COC(c1ccc(Cl)cc1)c1ccc(Cl)cc1)CN1CCc2ccccc2C1 (centres unmarked) | -61.6
CC(C)(O)C#Cc1ccc(CN2CCN(Cc3ccsc3)C(CCO)C2)cc1 (centres unmarked) | -21.6
Cc1cc(NC(=O)CSc2nc3ccsc3c(=O)n2NC(=O)c2ccccc2)no1 | -1.69
COc1ccccc1/C=C/C(=O)N1CCC(c2ccccc2)C1 (centres unmarked) | -4.29
NC(=O)CCC(=O)N1CCCC(C(=O)c2ccc(C(F)(F)F)cc2)C1 (centres unmarked) | 1
O=C(COc1ccccc1)Nc1ccc(CN2CCCCC2)cc1 | -26.9
CC1(C(=O)N2CCC(CO)(Cc3cccc(C(F)(F)F)c3)CC2)CC1 | 4.02
CCN1CCN(CCCN(Cc2ccco2)C(=S)Nc2ccc(C)c(Cl)c2)CC1 | -64.8
CCN1CCN(CC(=O)Nc2ccc(N(C)C)cc2)CC1.O=C(O)C(=O)O | -2.52

SMILES | hERG current change (%, negative = inhibition) at 10uM [%]
Cc1ncc(CN2CCCC(C(=O)Nc3ccc(-n4ccnc4C)cc3)C2)cn1 (centres unmarked) | 12.8
COCCCN1C(=O)C(=O)/C(=C(/O)c2ccc3c(c2)OCCO3)C1c1ccc(C(=O)OC)cc1 (centres unmarked) | 1.43
O=C(NCCN1CCCCCC1)c1ccc(CS(=O)(=O)c2ccc(Br)cc2)o1 | -57.4
COc1ccc(NC(=O)CN(C)C(=O)CSCC(=O)Nc2ccc(C)cc2)cc1 | -0.753
Cc1ccc(-n2cc(CNCCc3cscn3)c(-c3ccc(F)cc3)n2)cc1 | -59
O=C(COc1ccc(Cl)cc1)Nc1ccc(N2CCN(C(=O)c3ccco3)CC2)cc1 | -21.1
COc1cc(Cl)c(C)cc1NC(=O)c1ccccc1NC(=O)CN1CCOCC1 | -58.7
COc1ccc2nc(/C=N/NC(=O)CCCCCNC(=O)OC(C)(C)C)ccc2c1 | -0.0758
CCC(Sc1nc2ccccc2c(=O)n1CC1CCCO1)C(=O)NCc1cccnc1 (centres unmarked) | -23.5
CCN1CCN(CC(=O)c2c(C)n(Cc3ccccc3)c3ccc(OC)cc23)CC1 | -41.3
Cc1nn2c(NCc3ccccn3)c3c(nc2c1-c1ccccc1)CCC3 | -51
Cc1ccc(-c2cn(C[C@H]3CC[C@@H]([C@@H]4CC[C@H](Cn5cc(-c6ccc(C)cc6)nn5)O4)O3)nn2)cc1 | -7.99
COc1ccc(-n2c(-c3ccc(Cl)cc3)c[n+]3c2CCCCC3)cc1.[Br-] | -29.8
O=[N+]([O-])c1ccc(-c2nc(=S)c3c(o2)CCCC3)cc1 | -6.53
Cc1ccc(CNC(=O)c2cc3c(s2)CN(Cc2ccccc2)C3)cc1.Cl | 3.85
CC(C)[C@@H]1CC[C@@H](C)C[C@H]1OC(=O)C[n+]1cc(-c2ccc(Cl)cc2)n2c1CCCCC2.[Cl-] | -60.1
COc1ccc(N(CC(O)Cn2c(C)nc3ccccc32)S(=O)(=O)c2ccc(C)cc2)cc1 (centres unmarked) | -11.5
CCCCN(CC)CCNC(=O)c1cn(C)c(=O)c2c1c1ccccc1n2C | -24.6
CN1CCN(c2ccc(NC(=S)NC(=O)/C=C/c3ccco3)cc2)CC1 | -7.96
